ADAM10 inh: inhibitors of human ADAM10. O14672. recombinant ADAM10, EDANS/DABCYL FRET peptide cleavage, 3 h. inhibition, % at 7 µM. 0.62% of 370,000 active. AID 720582;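 active means inhibition above a per-campaign cutoff equal to the mean of compounds falling between control-based bounds plus 3 SD, cut at about 20% in these data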;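 further: 0% = DMSO wells while the 100% control is not disclosed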
KLK7 zymogen act: activators of human kallikrein-7 zymogen; P49862; purified proKLK7, EDANS-DABCYL substrate fluorescence; 100% is mature enzyme control, 0% vehicle; activation, % at 7 µM; 0.9% of 370,000 active;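 active means activation above the mean of all tested compounds plus 3 SD, computed per campaign excluding outliers beyond control limits, cut at about 13% in these data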
Target sequence (P49862 whole entry, looked up): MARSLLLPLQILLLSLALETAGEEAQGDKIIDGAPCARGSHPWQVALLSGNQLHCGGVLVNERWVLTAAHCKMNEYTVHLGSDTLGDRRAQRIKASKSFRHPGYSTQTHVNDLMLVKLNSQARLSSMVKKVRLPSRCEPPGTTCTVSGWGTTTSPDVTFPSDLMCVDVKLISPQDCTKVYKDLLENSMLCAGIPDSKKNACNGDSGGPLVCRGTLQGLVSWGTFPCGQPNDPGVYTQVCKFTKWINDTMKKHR
ADAM17 inh: inhibitors of human ADAM17. P78536. recombinant ADAM17, EDANS/DABCYL FRET peptide cleavage. inhibition, % at 6.95 µM. 0.83% of 370,000 active. AID 720648;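 active means inhibition above the mean of compounds lying between control limits plus 3 SD, set per campaign, cut at about 8.5% in these data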;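 further: 0% = DMSO-only wells as the low control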
PLCb3 inh: blocks human PLC-beta3 enzyme activity; Q01970; Purified PLC-beta3, fluorogenic substrate, fluorescence; inhibition, % at 12.2 µM; 0.18% of 370,000 active; AID 720704; in the data active means inhibition above about 11%;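 further: 0% = median of compound wells on plate and 100% = full blocker control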
PLC-gamma1 inh: PLC-gamma1 (human) inhibition, primary screen; P19174; purified PLC-gamma1, fluorogenic substrate, fluorescence; inhibition, % at 12.2 µM; 0.84% of 370,000 active; in the data active means inhibition above about 9.5%
The depositor's hits bear a star; i = inactive; . = no result shown. Rows were chosen to be rich in hits. Some 2.9% of all compounds tested hit in one or more screens of this group.

SMILES	ADAM10 inh	KLK7 zymogen act	ADAM17 inh	PLCb3 inh	PLC-gamma1 inh
O=C1CCCc2oc3c(cc(NS(=O)(=O)c4ccc5c6c(cccc46)C(=O)N5)c4ccccc43)c21	-56.7	26.3*	-15.5	-161.4	-109.8
O=c1oc(-c2ccccc2)cc(Cl)c1Cl	-17.7	347.0*	-7.6	-4.2	0.9
COc1ccc(C(=O)C[n+]2ccc3c(c2)nc(Cc2ccccc2)n3C)cc1	-6.1	-0.2	-3.4	-5.8	0.5
CC(=O)Nc1ccc2[nH]c(C)cc(=O)c2c1	-69.1	-0.2	-20.4	-2.7	-3.8
C=CCN(CC#Cc1ccccc1)Cc1ccc2c(c1)OCO2	-1.2	-0.2	-2.6	0.3	-0.2
CC[C@]12c3[nH]c4ccc(OC)cc4c3CCN1C(=O)C(CC(=O)NCc1cccc(C(F)(F)F)c1)C[C@@H]2C(=O)N1CCN(C(=O)c2ccco2)CC1 (stereo not given in full)	15.4	-0.6	5.9	5.2	11.4*
CC1=NN(c2ccccc2)C(=O)/C1=C/c1cccc(C)c1	0.5	-0.3	-0.5	-0.8	7.9
CC(=O)Oc1ccc(/C=C2/C(=O)N(c3ccccc3)N=C2C)cc1	8.7	0.7	-0.3	1.5	30.8*
O=C1C=CC(=Nc2ccc3c(c2)C(=O)c2ccccc2-3)O1	10.7	0.1	12.1*	-0.2	4.2
CCc1ccc(OC(C)c2nnc(SCC(=O)Nc3ncccc3C)n2C)cc1 (stereo not given)	-6.8	0.4	-1.6	-2.8	1.2
Cc1ccccc1CN1CCCCC(NC(=O)Nc2ccccc2)C1=O (stereo not given)	-0.9	0.4	-1.1	3.0	3.8
Cc1cc(N)ccc1-n1nc2ccccc2n1	-10.2	-0.5	-7.9	-127.3	-110.3
CCOc1ccccc1N1C(=O)CC(N(O)c2ccccc2)C1=O (stereo not given)	-14.4	67.4*	-0.6	0.9	-0.4
O=C(Nc1cccc(S(=O)(=O)N2CCCCC2)c1)c1cccs1	17.2	0.1	2.1	-2.0	7.0
Cc1ccc(S(=O)(=O)N2[C@@H](c3ccc(C(C)(C)C)cc3)C(C(=O)O)=CC[C@H]2c2ccc(C(C)C)cc2)cc1	21.9*	-0.3	3.6	-3.4	-3.9
C[C@@H]1CCCCCCCCC(=O)OCCN(C(=O)OC(C)(C)C)[C@H](C)CCCCCCCCC(=O)OCCN1C(=O)OC(C)(C)C	-3.4	-0.6	8.0	12.9*	6.8
COc1cc(C(=O)c2cc3c(cc2C)OCO3)cc(OC)c1OC	-1.9	-0.5	2.7	7.8	4.6
O=P(c1ccccc1)(c1ccccc1)c1ccccc1C(Br)Br	-10.2	0.1	-4.1	4.4	-0.5
CC(C)CC(c1nnnn1Cc1cccs1)N1CCN(c2nc3ccccc3s2)CC1 (stereo not given)	5.7	0.4	5.0	9.6	9.9*
Cc1c(O)ccc2c(CC(=O)N[C@@H](Cc3c[nH]c4ccccc34)C(=O)O)cc(=O)oc12	-434.9	-27.6	-205.4	i	-451.5
Nc1nc2ccc(S(=O)(=O)N3CCCCC3)cc2s1	-5.5	0.7	0.2	0.9	47.8*
Cc1cccc(NS(=O)(=O)c2ccc(NC(=O)CN(c3cc([N+](=O)[O-])ccc3C)S(C)(=O)=O)cc2)c1	36.4*	0.6	13.9*	3.1	2.0
C/C(C/C(C)=C1/SC(=S)NC1=O)=C1\SC(=S)NC1=O	-0.4	0.3	1.0	-3.4	72.9*
COc1ccc(F)cc1-c1cc(C(C)=O)c2n(c1=O)CCC2	1.5	-0.3	-3.7	-0.1	1.8
O=C(c1cccc2ccccc12)N1CCC(N2CCN(c3ccccc3)CC2)CC1	11.2	0.0	5.8	4.5	14.6*
SMILES	ADAM10 inh	KLK7 zymogen act	ADAM17 inh	PLCb3 inh	PLC-gamma1 inh
C[C@@]12C(=O)Nc3ccc(Cl)cc3C(=O)N1[C@H]1c3cc(Cl)ccc3OC[C@@H]1[C@@H]2c1ccccc1	10.1	-1.4	7.1	-0.5	0.9
O=C(NCCCN1CCOCC1)c1cccnc1	-3.0	-0.4	-0.6	-0.2	-1.6
O=C(OCn1nnc2ccccc2c1=O)c1cccnc1Cl	4.0	0.2	3.4	7.9	11.9*
CN1C(=O)c2ccc(N3CCCC3)cc2C1=O	-50.8	-33.8	-13.3	-353.8	-227.9
CC1Cc2nc(SCC(=O)c3ccccc3)n(Cc3ccccc3)c(=O)c2S1 (stereo not given)	20.5*	-0.6	3.4	7.3	2.6
O=C(N/N=C/c1sc(=O)[nH]c1-[n+]1ccccc1)c1ccccc1[O-]	5.2	0.6	2.7	-1.1	2.4
COCC(=O)OC1CCn2c1nc1c2C(=O)C(C)=C(NC(C)=O)C1=O (stereo not given)	-2.9	0.3	-1.9	6.0	14.5*
CCn1c(COc2ccccc2)nnc1SCc1ccc(C#N)cc1	13.4	0.8	1.0	5.5	9.6*
Cc1cccc(/C(N)=N/OC(=O)CCCc2ccccc2)c1	-0.8	0.1	-4.0	-7.0	1.6
Cc1ccc(-c2cc(C(=O)N3CCOCC3)c3ccccc3n2)cc1	-109.5	1.2	-35.7	-15.7	-13.7
O=C(NCc1cccnc1)c1ccc2c(c1)N(Cc1ccccc1)CCS2	i	-9.0	-345.5	-440.1	-295.6
CC1(C)C(C=C(Cl)Cl)C1C(=O)Nc1ccc([N+](=O)[O-])cc1 (stereo not given)	25.0*	0.1	11.5*	3.0	4.5
CC1(C)CC(=O)c2cc(O)ccc2O1	-14.3	2.1	-5.7	-41.7	-34.2
COc1ccc(F)cc1-c1cc(C(=O)N2CCc3ccccc3C2)[nH]n1	-5.0	-0.2	5.2	10.7*	11.1*
Cc1ccc2c(c1)N(C(=O)CSc1nncn1C)C(C)(C)c1ssc(=S)c1-2	15.0	0.9	8.8*	3.1	8.0
Cc1nn(Cc2ccc(C(=O)Nc3nc4c(C)cccc4s3)o2)c(C)c1Br	4.6	-1.1	7.4	-12.0	-8.4
CCCN1CCCCC(NC(=O)c2c(F)cccc2F)C1=O (stereo not given)	-5.5	-0.5	-3.2	-1.8	-1.7
COc1ccc(-c2cc(C(F)(F)F)n3nc(C(=O)N(C)Cc4ccccc4)cc3n2)cc1OC	-18.9	-2.0	-4.6	-70.1	-47.0
CCCC(=O)NC(c1cccc([N+](=O)[O-])c1)c1ccc2cccnc2c1O (stereo not given)	26.0*	-0.1	6.8	1.5	-4.0
O=C(Nc1cc(Cl)cc(Cl)c1)N[C@@H]1CC[C@@H](CCNS(=O)(=O)c2cccc(F)c2)O[C@@H]1CO	12.1	0.2	2.7	-2.3	-3.1

Screens deposited in PubChem BioAssay by The Scripps Research Institute Molecular Screening Center.
